In PubChem BioAssay (NCATS):
Results filed as inconclusive are left out. Calls of active or inactive are those of the source. Calls come from the whole dose curve; as a rule, active = well fitted curve in the direction sought with a large enough effect; inconclusive = small, poorly fitted or top-dose-only effect, or another doubt; inactive = no such curve, though single readings can be large; an effect the other way counts as inactive or inconclusive.

Experiments:
[1] = qHTS of pediatric cancer cell lines to identify multiple opportunities for drug repurposing: Primary screen for DAOY cells (AID 1347090); note: nearly all actives have a fitted effect of over 55% in size; note: potency is the fitted concentration of half-maximal effect
Outline: (§1)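 Cell viability, CellTiter-Glo luminescence; 500-1,000 cells/well, 8- or 11-point titration, 48 h compound exposure at 37 degrees C, 5% CO2. Controls: DMSO neutral, bortezomib 2.3 µM final as positive.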

[2] = qHTS of pediatric cancer cell lines to identify multiple opportunities for drug repurposing: Primary screen for SJ-GBM2 cells (AID 1347091); note: potency is the fitted concentration of half-maximal effect
Outline: as §1

[3] = qHTS of pediatric cancer cell lines to identify multiple opportunities for drug repurposing: Primary screen for A673 cells (AID 1347092); note: nearly all actives have a fitted effect of over 45% in size; note: potency is the fitted concentration of half-maximal effect
Outline: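 Luminescence from CellTiter-Glo, taken after 15 min at room temperature, served as the proxy for metabolically active cells following 48 h treatment. Both potency and efficacy were taken from curves fitted to the titration data.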

[4] = qHTS of pediatric cancer cell lines to identify multiple opportunities for drug repurposing: Primary screen for BT-37 cells (AID 1347094); note: potency is the fitted concentration of half-maximal effect
Outline: (§2)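 Plated cells (500-1,000 per well, growth media) were allowed to settle for 5 hours, treated with compound dilutions for 48 hours, then lysed with CellTiter-Glo for 15 min at room temperature before luminescence reading.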

[5] = qHTS of pediatric cancer cell lines to identify multiple opportunities for drug repurposing: Primary screen for NB-EBc1 cells (AID 1347095); note: potency is the fitted concentration of half-maximal effect
Outline: as §2

[6] = qHTS of pediatric cancer cell lines to identify multiple opportunities for drug repurposing: Primary screen for U-2 OS cells (AID 1347096); note: nearly all actives have a fitted effect of over 50% in size
Outline: (§3)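 Cells (500-1,000/well) rested 5 h, then received compounds for 48 h; metabolically active cells were measured by CellTiter-Glo luminescence. Final concentrations spanned up to 46 µM (MIPE, 11-point) or 0.59 nM-46 µM (NPC, 8-point) in primary screens, 11-point in follow-ups.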

[7] = qHTS of pediatric cancer cell lines to identify multiple opportunities for drug repurposing: Primary screen for NB1643 cells (AID 1347099); note: nearly all actives have a fitted effect of over 50% in size; note: potency is the fitted concentration of half-maximal effect
Outline: as §2

[8] = qHTS of pediatric cancer cell lines to identify multiple opportunities for drug repurposing: Primary screen for LAN-5 cells (AID 1347100); note: potency is the fitted concentration of half-maximal effect
Outline: as §3

[9] = qHTS of pediatric cancer cell lines to identify multiple opportunities for drug repurposing: Primary screen for BT-12 cells (AID 1347101); note: nearly all actives have a fitted effect of over 25% in size; note: potency is the fitted concentration of half-maximal effect
Outline: as §3

[10] = qHTS of pediatric cancer cell lines to identify multiple opportunities for drug repurposing: Primary screen for Rh18 cells (AID 1347102); note: nearly all actives have a fitted effect of over 65% in size; note: potency is the fitted concentration of half-maximal effect
Outline: as §3

[11] = qHTS of pediatric cancer cell lines to identify multiple opportunities for drug repurposing: Primary screen for OHS-50 cells (AID 1347103); note: nearly all actives have a fitted effect of over 40% in size; note: potency is the fitted concentration of half-maximal effect
Outline: as §3

[12] = qHTS of pediatric cancer cell lines to identify multiple opportunities for drug repurposing: Primary screen for RD cells (AID 1347104); note: nearly all actives have a fitted effect of over 55% in size
Outline: as §2

[13] = qHTS of pediatric cancer cell lines to identify multiple opportunities for drug repurposing: Primary screen for MG 63 (6-TG R) cells (AID 1347105); note: nearly all actives have a fitted effect of over 50% in size; note: potency is the fitted concentration of half-maximal effect
Outline: as §2

[14] = qHTS of pediatric cancer cell lines to identify multiple opportunities for drug repurposing: Primary screen for control Hh wild type fibroblast cells (AID 1347106);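 note: series mostly up to about 46 µM; a drop in luminescence marks cytotoxicity and a rise apparent proliferation; nearly all actives have a fitted effect of over 55% in size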
Outline: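 Viability after 48 h compound treatment at 37C, 500-1,000 cells/well, read as ATP luminescence with CellTiter-Glo. Primary screens used 11-point (MIPE, 0.78 nM-46 µM) or 8-point (NPC, 0.59 nM-46 µM) final concentrations; follow-up screens used 11-point dilutions.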

[15] = qHTS of pediatric cancer cell lines to identify multiple opportunities for drug repurposing: Primary screen for Rh30 cells (AID 1347107); note: series mostly up to about 46 µM; nearly all actives have a fitted effect of over 75% in size
Outline: as §3

[16] = qHTS of pediatric cancer cell lines to identify multiple opportunities for drug repurposing: Primary screen for SK-N-SH cells (AID 1347098); note: nearly all actives have a fitted effect of over 65% in size; note: potency is the fitted concentration of half-maximal effect
Outline: as §3

[17] = qHTS of pediatric cancer cell lines to identify multiple opportunities for drug repurposing: Primary screen for Rh41 cells (AID 1347108);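 note: series mostly up to about 46 µM; luminescence drop marks cytotoxic hits; nearly all actives have a fitted effect of over 70% in size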
Outline: as §2

[18] = qHTS of pediatric cancer cell lines to identify multiple opportunities for drug repurposing: Primary screen for Saos-2 cells (AID 1347097); note: nearly all actives have a fitted effect of over 40% in size
Outline: as §2

[19] = qHTS of pediatric cancer cell lines to identify multiple opportunities for drug repurposing: Confirmatory screen for A673 cells (AID 1347110);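 note: potency is the fitted concentration of half-maximal effect; cells exposed to compound for 48 h before the viability read; nearly all actives have a fitted effect of over 65% in size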
Outline: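 qHTS titration format: primary MIPE 0.78 nM-46 µM (11 pts), NPC 0.59 nM-46 µM; confirmation 11 pts. 48 h, CTG luminescence.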

Measured: Potency

c1ccc2occc2c1
not listed: [16] | [17] | [18] | [19]
inactive: all other assays above

CCOC(=O)CN1CCCC1=O
not listed: [10] | [18] | [19]
inactive: all other assays above

O=C(O)c1[nH]n(-c2ccc(S(=O)(=O)O)cc2)c(=O)c1N=Nc1ccc(S(=O)(=O)O)cc1
not listed: [14] | [15] | [18] | [19]
inactive: all other assays above

CCC(CN)=C(c1ccccc1)c1ccccc1
not listed: [8] | [11] | [12] | [13] | [15] | [16] | [19]
inactive: all other assays above

N[C@@H](Cc1cc(I)c(O)c(I)c1)C(=O)O
not listed: [18] | [19]
inactive: all other assays above

Cc1onc(-c2ccccc2)c1C(=O)Cl
not listed: [8] | [19]
inactive: all other assays above

CC(C)C(=O)OCc1cccc(OC(=O)[C@@H]2N3C(=O)[C@@H](NC(=O)Cc4ccccc4)[C@H]3SC2(C)C)c1
not listed: [5] | [11] | [14] | [17] | [18] | [19]
inactive: all other assays above

CC(C)OP(=O)(CP(=O)(OC(C)C)OC(C)C)OC(C)C
not listed: [8] | [19]
inactive: all other assays above

Nc1ccc(C(=O)OCC(O)CO)cc1 (configuration not stated)
active: [7] 1 nM
not listed: [5] | [10] | [19]
inactive: all other assays above

C[C@H]1C[C@H]2[C@@H]3CCC4=CC(=O)C=C[C@]4(C)[C@H]3C(=O)C[C@]2(C)[C@@]1(O)C(=O)CO
not listed: [5] | [19]
inactive: all other assays above

CC(=O)[C@H]1CC[C@H]2[C@@H]3C=CC4=CC(=O)CC[C@@]4(C)[C@@H]3CC[C@]12C
not listed: [8] | [11] | [19]
inactive: all other assays above

CCC1=C[C@@H]2CN(C1)Cc1c([nH]c3ccccc13)[C@@](C(=O)OC)(c1cc3c(cc1OC)N(C)[C@H]1[C@@](O)(C(=O)OC)[C@H](OC(C)=O)[C@]4(CC)C=CCN5CC[C@]31[C@@H]54)C2
inactive: [15]
active: [1] 53.1 nM | [2] 8.4 nM | [3] 10.6 nM | [4] 27.6 nM | [5] 33.5 nM | [7] 2660 nM | [8] 8.4 nM | [9] 34.7 nM | [13] 21.1 nM | [19] 11.7 nM

C[C@@H](C1=C(CCN(C)C)Cc2ccccc21)c1ccccn1
not listed: [5] | [10] | [11] | [16] | [19]
inactive: all other assays above

CC(C)Cc1ccc(C(C)C(=O)OCc2ccccn2)cc1 (configuration not stated)
not listed: [8] | [11] | [17] | [18] | [19]
inactive: all other assays above

CN1CCC(Nc2ncc3ncnc(Nc4ccc(F)c(Cl)c4)c3n2)CC1
inactive: [1] | [2] | [5] | [18] | [7] | [13] | [15]
active: [3] 21100 nM | [4] 17400 nM | [16] 17200 nM | [10] 26600 nM | [11] 27600 nM
